HGIII-sPLA2 inh = Blocks human group III sPLA2 activity; Q9NZ20; AID 743126; actives 0.56% (n = 370,000); QFRET BODIPY PC-A2 liposome hydrolysis, fluorescence; inhibition, % at 12.2 µM;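 active means inhibition above mean plus 3 SD of compounds lying within the high and low control bounds, cut at about 19% in these data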;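 further: 0% = median of test compound wells and 100% = no enzyme DMSO wells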
UBC13 inh = inhibitors of human UBC13 polyubiquitin chain formation | P61088 | inhibition, % at 20 µM | TR-FRET | actives 0.47% (n = 330,000) | AID 485273; in the data active means inhibition above about 45%, passing the limit was not always enough
Target sequence (P61088 whole entry, looked up): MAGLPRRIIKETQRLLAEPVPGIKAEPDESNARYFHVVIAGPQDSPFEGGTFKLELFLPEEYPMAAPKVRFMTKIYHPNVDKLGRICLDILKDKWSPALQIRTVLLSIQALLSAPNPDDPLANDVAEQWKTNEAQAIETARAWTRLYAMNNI
SUMO HTRF inh = blocks human SUMOylation mediated by UBC9 | P63279 | HTRF SUMOylation assay, SAE1/SAE2 + UBC9, in vitro | inhibition, % at 35 µM | actives 0.36% (n = 290,000); in the data active means inhibition above about 50%, passing the limit was not always enough
Target sequence (P63279 whole entry, looked up): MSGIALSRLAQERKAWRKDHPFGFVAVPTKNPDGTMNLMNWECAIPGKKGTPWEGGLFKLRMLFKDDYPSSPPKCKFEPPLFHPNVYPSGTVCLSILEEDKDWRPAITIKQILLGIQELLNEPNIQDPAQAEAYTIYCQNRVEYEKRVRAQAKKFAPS
GRIN3A LBD mod = NR3A (human) ligand-binding domain modulation; NR3A LBD differential scanning fluorimetry, Tm shift; 0% = protein alone, 100% = glycine-bound protein; Tm shift relative to glycine control, % at 25 µM; actives 2.5% (n = 340,000); AID 1259313;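 active means melting temperature shift of at least 10% of the positive control shift, at one fixed dose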
* marks the source's active call; other numbers are inactive results. A selection: hits, their analogues and other compounds. The true share with any hit is near 3.3%.

`CCS(=O)(=O)C1=NN2C(=N)/C(=C\c3ccc(OC(=O)c4ccco4)c(OC)c3)C(=O)N=C2S1` gave HGIII-sPLA2 inh -1, UBC13 inh -25, SUMO HTRF inh -5 and GRIN3A LBD mod 1.
CCC1CCCCN1CCCNS(=O)(=O)c1ccc2c(c1)oc(=O)n2C (configuration not stated) was read as HGIII-sPLA2 inh 2, UBC13 inh 0, SUMO HTRF inh -12 and GRIN3A LBD mod -1.
Screening O=C(COc1ccccc1)Nc1ccc2c(c1)Cc1cc(NC(=O)COc3ccccc3)ccc1-2 returned HGIII-sPLA2 inh 6, UBC13 inh -10, SUMO HTRF inh 4 and GRIN3A LBD mod 23*.
Screening Cc1cccc(C2=NN(c3ccc(Br)cc3)[C@@H](C(=O)N3CCOC3=O)[C@@H]2C)c1 returned HGIII-sPLA2 inh -16 and GRIN3A LBD mod 12*.
Cc1cc(SCC(=O)N/N=C/c2ccc(O)c(O)c2O)c(C)cc1Br was read as HGIII-sPLA2 inh 32*, UBC13 inh -24, SUMO HTRF inh 9 and GRIN3A LBD mod 25*.
COC1=C[C@H](C(=O)NCc2ccc(Cl)cc2)C(C)C(c2ccccc2)CC1=O (some centres not stated) was read as HGIII-sPLA2 inh -17.
Screening Fc1ccc(NC(=S)Nc2ccc(Br)cc2)cc1 returned HGIII-sPLA2 inh -2, UBC13 inh 6, SUMO HTRF inh 8 and GRIN3A LBD mod 15*.
Screening COc1ccc(/C=C/C(=O)Nc2ccc(OC)nc2)cc1 returned HGIII-sPLA2 inh -1, UBC13 inh -32, SUMO HTRF inh -6 and GRIN3A LBD mod 26*.
Screening COC(=O)[C@]12CCCCC=C1N(Cc1ccc(OC)cc1)C(=O)[C@@H]2CC(=O)NCc1cccs1 returned HGIII-sPLA2 inh -1.
`O=C(OCC(=O)c1c[nH]c2ccccc12)c1cc2ccccc2cc1O` gave HGIII-sPLA2 inh 6, UBC13 inh 2, SUMO HTRF inh 31 and GRIN3A LBD mod 32*.
CC(C)OCCOc1ccc2oc(-c3ccco3)cc(=O)c2c1 was read as HGIII-sPLA2 inh -5, UBC13 inh 8, SUMO HTRF inh 46 and GRIN3A LBD mod 3.
Screening O=C(/C=C/c1cccs1)NC(=S)Nc1ccc(S(=O)(=O)Nc2ccccc2C(F)(F)F)cc1 returned HGIII-sPLA2 inh -60, UBC13 inh -17, SUMO HTRF inh 22 and GRIN3A LBD mod 27*.
`CC(=O)Nc1ccc(NC(=O)c2cc(-c3cc(C)c(C)cc3O)n[nH]2)cc1` gave HGIII-sPLA2 inh -15, UBC13 inh -3, SUMO HTRF inh 6 and GRIN3A LBD mod 32*.
CN(C)c1ccc(C(CNS(=O)(=O)c2ccc3ccccc3c2)c2c[nH]c3ccccc23)cc1 (configuration not stated) was read as HGIII-sPLA2 inh -20, UBC13 inh 1, SUMO HTRF inh -34 and GRIN3A LBD mod 16*.
For O=[N+]([O-])c1cc(C(F)(F)F)ccc1NCCc1c[nH]c2ccccc12 the results were HGIII-sPLA2 inh -90, UBC13 inh -2, SUMO HTRF inh 10 and GRIN3A LBD mod 29*.
Clc1ccc(SCNc2ccccc2Cl)cc1 was read as HGIII-sPLA2 inh 5, UBC13 inh 8, SUMO HTRF inh 14 and GRIN3A LBD mod 10*.
For O=C(Nc1c(-c2ccc(C(F)(F)F)cc2)nc2ncccn12)c1ccc(F)cc1 the results were HGIII-sPLA2 inh 3.
`O=C(c1cc(F)ccc1F)N(Cc1ccccn1)CC1CCCO1` (configuration not stated) gave HGIII-sPLA2 inh 6.
`Cc1ccc(C(=O)N/N=C/c2cc(C)n(-c3ccc(Br)cc3)c2C)cc1[N+](=O)[O-]` gave HGIII-sPLA2 inh 8, UBC13 inh -8, SUMO HTRF inh -24 and GRIN3A LBD mod 14*.
Screening CC(=O)Nc1ccc(S(=O)(=O)Nc2nc3ccccc3nc2Nc2ccc(O)cc2)cc1 returned HGIII-sPLA2 inh -15, UBC13 inh 15, SUMO HTRF inh -1 and GRIN3A LBD mod 17*.
For CN(Cc1ccc(F)cc1)C(=O)c1cccc(S(=O)(=O)NCc2ccccc2)c1 the results were HGIII-sPLA2 inh -5, UBC13 inh 4 and GRIN3A LBD mod 0.
For CC12CCCc3c(O)cc(=O)n(c31)-c1ccccc12 (configuration not stated) the results were HGIII-sPLA2 inh 7, UBC13 inh -6, SUMO HTRF inh 2 and GRIN3A LBD mod 21*.
COc1cccc(NC(=O)CN(C)C(=O)c2cn(-c3ccccc3)nc2-c2cccs2)c1 was read as HGIII-sPLA2 inh -27, UBC13 inh -10 and GRIN3A LBD mod 14*.
`CCOC(=O)[C@]12CCCC3=C1N(CCC3)C(=O)[C@@H](CC(=O)NCCc1ccccc1OC)C2` gave HGIII-sPLA2 inh -5.
For CCCCCCCCN1C(=O)[C@@H](CC(=O)NCCCN2CCCC2=O)C[C@@]2(C(=O)OC)C1=C[C@H](COCc1ccccc1)O[C@@H]2C the results were HGIII-sPLA2 inh -8.
Screening CC(C)Oc1ccc(CSc2ncn[nH]2)cc1 returned HGIII-sPLA2 inh -24, UBC13 inh 1, SUMO HTRF inh 1 and GRIN3A LBD mod -1.
For O=S1(=O)CC2c3ccccc3CN2CN1CCc1ccccc1 (configuration not stated) the results were HGIII-sPLA2 inh 4.
CCOC(=O)c1ccccc1NS(=O)(=O)c1ccc(C)cc1 was read as HGIII-sPLA2 inh -10, UBC13 inh 7, SUMO HTRF inh 4 and GRIN3A LBD mod 0.
Screening O=C(Nc1ccncc1)c1cncc(Br)c1 returned HGIII-sPLA2 inh 6, UBC13 inh -5, SUMO HTRF inh 12 and GRIN3A LBD mod 11*.
For Nc1ccc2nc(SCC(=O)Nc3ccc(N4CCOCC4)c(Cl)c3)sc2c1 the results were HGIII-sPLA2 inh 1, UBC13 inh -8, SUMO HTRF inh -6 and GRIN3A LBD mod 18*.
O=S(=O)(Nc1ccc(O)c2ccccc12)c1cccs1 was read as HGIII-sPLA2 inh -1, UBC13 inh -14, SUMO HTRF inh 81 and GRIN3A LBD mod -1.
CC(NC(=O)OC(C)(C)C)C(=O)Oc1ccc2ccc(=O)oc2c1 (configuration not stated) was read as HGIII-sPLA2 inh 3, UBC13 inh 17, SUMO HTRF inh 52* and GRIN3A LBD mod -2.
Screening S=C(NCc1ccco1)N/N=C/c1ccncc1 returned HGIII-sPLA2 inh 3, UBC13 inh 3, SUMO HTRF inh 10 and GRIN3A LBD mod -2.
`O=c1ccc2cc3c4c(c2o1)CCCN4CCC3` gave HGIII-sPLA2 inh -25, UBC13 inh 6, SUMO HTRF inh 27 and GRIN3A LBD mod 0.
Screening COc1cccc(C(=O)n2ccc3ccc(-c4ccc5ccn(Cc6ccc(C#N)cc6)c5c4)cc32)c1 returned HGIII-sPLA2 inh 1.
For NC(N)=NCCCC(NC(=O)c1ccccc1)C(=O)Nc1ccc([N+](=O)[O-])cc1 (configuration not stated) the results were HGIII-sPLA2 inh 11, UBC13 inh 27 and GRIN3A LBD mod 16*.
`COC(=O)[C@]12C[C@H](CC(=O)NCc3cccc(C(F)(F)F)c3)C(=O)N(Cc3cccc4ccccc34)C1=C[C@H](C(C)C)O[C@@H]2C1CC1` gave HGIII-sPLA2 inh -18.
`C[N+]1=C(N)NC2=C3CCCCC3n3c(=O)n(-c4ccccc4)c(=O)n3C2C1` (configuration not stated) gave HGIII-sPLA2 inh 4.
